Compounds without any hit were thinned out: in the full panel of roughly 83,000, 20% have a hit.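 48-hour exposure, single concentration, 96-well plates; percent growth endpoint where 0 means no net growth. Active: below 10.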 Calls of active or inactive are those of the source.

The test deals with MDA-MB-468 breast. The test is described as follows: NCI-60 one-dose screen, 48 h (100 = growth as untreated, 0 = no growth, -100 = all killed). The following applies: 10 µM unless noted.
For `COc1ccc(Cn2cc3c(c2-c2ccccc2)CCc2cncnc2-3)cc1`, the growth was 32.5% (inactive).
In the case of `COc1ccc(-c2nc3ccc4[nH]ncc4c3c3c2CCCC3)cc1B(O)O`, the growth is 31.5% (inactive).
As to `CCOC(=O)C1=C(C)N=C2Sc3cc(OC(F)(F)F)ccc3N2[C@H]1c1ccccn1`, the growth is 29.1% (inactive).
With `Cc1cccc([N+](=O)[O-])c1Cl`, the growth is 92.4% (inactive).
`Oc1ccc(CCl)c2cccnc12`: the growth is 86.2% (inactive).
The value for `COc1cccc2nc3n(c12)C(c1c(F)cccc1F)SC3` (stereo not given) was 89.2% (inactive).
As to `CC(C)(C)CC(C)(C)c1ccc(OCCO)cc1`, the growth is 113% (inactive).
For `COC(=O)N[C@@H](C)CNc1nccc(-c2cn(C(C)C)nc2-c2cc(Cl)cc(NS(C)(=O)=O)c2F)n1`, the growth is 99.4% (inactive).
Regarding `CC1CCc2c(sc3nc(SCC(=O)N/N=C/c4ccc(Cl)cc4)n(-c4ccccc4)c(=O)c23)C1` (stereo not given), the growth is 85.6% (inactive).
As for `COc1ccc(-c2nc(SC)nc(N3CCOCC3)c2C#N)cc1`, the growth is 101% (inactive).
Consider `Nc1nc(N)c(-c2ccc(Cl)c(Cl)c2)c(CBr)n1`, for which the growth is 84% (inactive).
For the compound `CCCCCCCCN(CCO)CCCCCCCC`, the growth was 98.7% (inactive).
Then `O=C1NN(C(=O)c2ccccc2)C(c2ccc(Cl)c(Cl)c2)=C/C1=C\c1ccc([N+](=O)[O-])cc1`, with 84.2% (inactive); and `CCN(CC)c1ccc(CNc2ccnc3ccccc23)cc1`, with 1.4% (active).
The value for `Nc1nc(N)nc(N2CCCCC2)n1` was 124% (inactive); that for `CCCCCCCCN(CCCCCCCC)CC(O)c1cc(Cl)ccc1OC` (stereo not given) was 32.6% (inactive); that for `CC(/C=C/C=C(\C)[C@H](O)[C@H](C)C(=O)O[C@H]1C[C@H](C)C=C2C=C[C@@]3(C)O[C@@H](O)CC(=O)[C@]3(C)[C@H]21)=C\C=C\C(=O)O` was -21.9% (active).
Consider `CC1=C[C@H]2c3c(c(O)c(O)c4oc(-c5ccccc5)cc(=O)c34)[C@H](c3cc(O)c(O)c4oc(-c5ccccc5)cc(=O)c34)[C@H]2C(C)(C)C1`, for which the growth is 14.2% (inactive).
Then `Cc1ccc(S(=O)(=O)OCC#CCOS(=O)(=O)c2ccc(C)cc2)cc1`, with -25.3% (active).
Then `CC1=CC[C@@H]2C(C)(C)[C@@H](O)CC[C@@]2(C)[C@@H]1COc1ccc2ccc(=O)oc2c1`, with 42.8% (inactive).
Take `Cc1cc(NCCCNc2ccnc3cc(Cl)ccc23)nc(Nc2ccc(C(=O)N3CCCCC3)cc2)n1`: the growth was -19% (active).
The value for `Nc1cc(N)nc(SCC(=O)O)n1` was 108% (inactive).
The value for `C[C@@H](C[C@H](CCO)c1ccccc1)c1ccc2ccccc2c1` was -54.1% (active); that for `CC1(C)C(=O)CC[C@]2(C)[C@H]3C(=O)C=C4[C@@H]5C[C@@](C)(C(=O)NCCNCCN)CC[C@]5(C)CC[C@@]4(C)[C@]3(C)CC[C@@H]12` was 114% (inactive).
Then `COc1cc(NC(=O)SC2=NCCS2)cc(OC)c1`, with 93.3% (inactive); and `Cc1cc2c(c(=O)o1)C(c1ccc(OC(=O)N3CCOCC3)cc1)C(C#N)=C(N)O2` (stereo not given), with 119% (inactive); and `CN1C(=O)NC(c2ccc(Cl)cc2)(c2ccc(Cl)cc2)C1=O`, with 104% (inactive).
For `N[C@@H](CC/[N+]([O-])=N/O)C(=O)O`, the growth was 97.4% (inactive).
As for `Cc1c2oc3c(C)ccc(C(=O)OC(C)C4NC(=O)C(C(C)C)N(C)C(=O)CN(C)C(=O)C5CCCN5C(=O)C(C(C)C)NC4=O)c3nc-2c(C(=O)OC(C)C2NC(=O)C(C(C)C)N(C)C(=O)CN(C)C(=O)C3CCCN3C(=O)C(C(C)C)NC2=O)c(N)c1=O` (stereo not given), the growth was -68.7% (active).
In the case of `CCOC(=O)N1CCC(N=C2CSc3nnc(-c4cc(C(F)(F)F)cc(C(F)(F)F)c4)n3N2)CC1`, the growth was 2.22% (active).
With `Nc1ccc(N=Nc2ccc(O)cc2)c(N)n1`, the growth is 83.4% (inactive).
The value for `Cc1cccc2c(N)c3ccccc3nc12` was -60.5% (active).
As for `Cc1n(Cc2ccc3ccccc3c2)cc[n+]1Cc1ccc2ccccc2c1`, the growth was -22.8% (active).
Then `c1ccc(-c2[nH]c3ccccc3c2-c2ccccc2)cc1`, with 84.1% (inactive); and `C=C1C(=O)O[C@H]2[C@H]1CC/C(COC(=O)NCc1cccc(OC)c1)=C\CC[C@@]1(C)O[C@@H]21`, with -13.2% (active); and `Cc1ccc(-c2nn(CC(=O)N3CCOCC3)c(N)c2C#N)cc1`, with 104% (inactive).
Then `COc1cc2ncnc(Nc3ccc(F)c(Cl)c3)c2cc1OCC(=O)N1CCOCC1`, with -15.9% (active).
Then `COc1ccc(Nc2ncc(Br)c(NCCCNC(=O)C3CCC3)n2)cc1`, with 71.2% (inactive); and `O=C(Cc1ccccc1)NNc1nc(Cl)nc(N2CCN(C(c3ccccc3)c3ccccc3)CC2)n1`, with 38.2% (inactive).
For `CCc1ccc(Oc2c(-c3ccc(OCc4ccc(Cl)cc4)cc3O)nn(C)c2C(F)(F)F)cc1`, the growth was -11.1% (active).

Source of the values: PubChem BioAssay (NCI).
